Experimental data reported in ChEMBL document CHEMBL4513216, “Probing the Open Global Health Chemical Diversity Library for Multistage-Active Starting Points for Next-Generation Antimalarials” (ACS Infect Dis, 2020).
In all, about 69,000 compounds went through this assay and about 8,600 (12%) showed an effect of 50% or more. The full list was thinned out, with strong results kept by preference.

Each compound was assayed on Plasmodium berghei (assay: Screen against P. berghei liver stage (PbLuc), transformed with Luciferase, at 10uM). Details: tested at 10 uM.
Format: functional, HepG2

Compound | INHIBITION [%]
CN(CCCOc1ccccc1)Cc1nccn1C | 20.5
CCN1CC2(CCN(CCOCCO)CC2)CC(c2ccccc2)C1=O (stereo not given) | 7.84
CC(C)(C)S(=O)(=O)CCNC(=O)c1ccc2ccccc2c1 | -35.8
COCCN(Cc1nc2c(cnn2C)c(=O)[nH]1)C(C)COC (stereo not given) | -7.35
COCCc1noc(CN2CCCC2c2c(C)nn(C)c2OC)n1 (stereo not given) | 17.4
O=C(NCc1ccco1)[C@@H]1CCO[C@@H]2CCN(c3ncccn3)C[C@@H]21 | 36.9
CNc1nc2c(s1)C(c1c(Cl)cccc1Cl)CC(=O)N2 (stereo not given) | 15
O=C(NCc1nc(C2CC2)no1)N1CCOC(c2ccccc2)C1 (stereo not given) | 33.2
OCCN(Cc1ccncc1)CC1(c2ccc(Cl)cc2)CCCC1 | 18.3
NC(=O)C1CCN(CCc2ccc(NC(=O)C3CC3)cc2)CC1 | 45.05
CCCc1n[nH]c(C2CN(CCC(F)(F)F)CCO2)n1 (stereo not given) | 29.7
Cc1nc(CN2CCCN(C(=O)c3ccccn3)CC2)oc1C | 60.5
c1cnc2[nH]c(C3CCCNC3)c(CN3CCCOCC3)c2c1 (stereo not given) | -15.3
O=S(=O)(N1CCN(CC2CC2)CC1)N1CCCC1c1ccco1 (stereo not given) | 31.9
COc1cccc(CN2CCC(c3nnc(-c4cnc(C)cn4)o3)C2)c1 (stereo not given) | 29.3
COc1ccc(Cc2nc3c([nH]2)CC(C)(C)CNC3=O)cc1OC | 13.9
CC(C)C(N)CNS(=O)(=O)Cc1cccc2cccnc12 (stereo not given) | 24.2
Cc1cccc(CNC(Cc2ccsc2)c2nc(C)c(C)s2)n1 (stereo not given) | 91.6
Cc1c2ncn(CC(=O)c3ccccc3)c(=O)c2nn1C | 14.9
N#Cc1cc(F)ccc1Cn1cnc(C2CCC2)cc1=O | 26.6
Cc1ncc(-c2ccnc(N3CCCCC3)n2)c(=O)[nH]1 | 28.6
CSc1cccc(CN(C)C(=O)Nc2nc(C)n(C)n2)c1 | 71.8
O=C(Cc1ccccn1)N1C[C@@H](Oc2cccnc2)[C@H]2OCCC[C@H]21 | 5.04

Compound | INHIBITION [%]
Cc1ncsc1CN1C[C@@H]2CCCO[C@@H]2[C@H](Nc2ccccn2)C1 | 34.2
CNC(=O)[C@@H]1COC[C@H]2CN(C(=O)c3ccc(C)c(C)c3)C[C@H]21 | 51.2
COc1cccc(CN(C)C(=O)CN2CC(n3nc(C)cc3C)C2)c1 | 53.7
Cc1oncc1C(=O)N1CC[C@H]2C[C@H](c3ccncn3)O[C@@H]2C1 | 11.3
O=C(CS(=O)(=O)Cc1cc(Cl)c2c(c1)OCO2)N1CCCC1 | 21
CCCc1ncc(CNC2(c3ccc(Cl)cc3)CC2)cn1 | 44.8
c1ccc(CN2CCN(Cc3cnc(C4CCCCO4)nc3)CC2)cc1 (stereo not given) | 10.9
Cc1cc(C)c(NC(=O)Nc2cnn(CC(O)CN(C)C)c2)c(C)c1 (stereo not given) | 35.4
O=C(NC[C@]12COC[C@H]1CN(Cc1nccs1)C2)c1cscn1 | 47.9
Cc1ccc(C)c(N2CCN(CC3(O)CCNC3)CC2)c1 (stereo not given) | 50.5
CNC(=O)[C@H]1CC[C@@H]2[C@@H](CCN2C(=O)N(C)C)O1 | 15.7
COC(=O)c1ccccc1NC(=O)c1c(C)cn(C)c1CC(=O)O | 19.2
CC(C(=O)NCc1ccc(N2CCCCCC2)nc1)S(C)(=O)=O (stereo not given) | -12.2
COc1cc(N2CC[C@@H]3O[C@H](C(=O)N(C)C)C[C@@H]32)ncn1 | -20.1
Cc1oc(-c2ccsc2)nc1CNCCn1cccn1 | 53.4
CCC(CC)(CNC(=O)NC1CCCC1(C)C)S(C)(=O)=O (stereo not given) | 2.49
Cc1cc(C(=O)NCc2c(C)nn(C)c2C)nc(N2CCOCC2)n1 | 12.9
Cc1ccc(N2CC[C@@H]3CN(Cc4cccc(C)n4)C[C@@H]3C2)nn1 | -2.41
CS(=O)(=O)N1CC(c2n[nH]c3ncccc23)C1 | 70.1
Cc1nccn1-c1cccc(C2CCCN2)n1 (stereo not given) | -2.09
Cc1nc2[nH]cc(C(=O)N3CCCCC3c3ccc(F)cc3)c(=O)n2n1 (stereo not given) | 57.1
COCCN1C(=O)C2(CCC(C(=O)Nc3ccc(C)cc3)CC2)N=C1C (stereo not given) | 31.4
O=S(=O)(CCN1CCN(c2ccccc2O)CC1)c1ccc(Cl)cc1 | -36.3

Compound | INHIBITION [%]
COC(=O)c1ccc(NC(=O)CCNCc2ccco2)cc1 | 36.5
O=C(CC1CCCCC1)NC1CCCc2nc(N3CCOCC3)ncc21 (stereo not given) | 25.6
O=C(Nc1nnc(C(F)F)s1)NC(CCO)c1cccs1 (stereo not given) | 13.8
CN(C)C1(CNc2ncc(Br)cn2)CCOCC1 | 27.8
CCNC(=O)[C@@H]1C[C@@H](NC(=O)c2ccc(C)s2)CN1Cc1ccccn1 | 18.9
Cc1ncc2c(n1)CN(c1ncnc3[nH]ccc13)CC2 | 17.8
Nc1nccc(-c2c[nH]nc2C2CCCCC2)n1 | 41.2
CCOC(=O)N1CC(=O)N(CCc2ccccc2)CC(O)C1 (stereo not given) | 28.3
CC(C)N1CCCC(C(=O)N2CCN(c3cccc(C(=O)O)c3)CC2)C1 (stereo not given) | 21.2
O=C(c1ccc(Cl)cc1)N1CCC(N2CCOC2=O)CC1 | 41.6
Cc1nnsc1CN1CC[C@@](O)(C2CCC2)[C@H](C)C1 | 66.7
CN(CC(=O)N1CCCC1Cn1cccn1)Cc1ccccc1 (stereo not given) | 48.2
Cc1ccc(-c2nc(CN3CCCC(C(=O)N(C)C)C3)cs2)o1 (stereo not given) | 35.9
Cc1noc(C)c1CN(Cc1cccs1)C1CCS(=O)(=O)C1 (stereo not given) | 36.1
Cc1cnn(C2CCCN(C(=O)c3cc(-c4ccccc4C)n[nH]3)C2)c1 (stereo not given) | 32
CN(C)Cc1cnn(-c2ccccc2C(=O)N(C)Cc2ccccc2)c1 | -52.6
CN1CCCN(c2nc(C3CCCC3)nc3c2cnn3C)CC1 | 26.4
CCNC(=O)Nc1ncc(-c2cccnc2)s1 | 4.41
CN1CCN(C(=O)C2CCCN(c3cccnn3)C2)CC1 (stereo not given) | 42.4
COCC(NC(=O)c1cc[nH]n1)c1cccc(C(F)(F)F)c1 (stereo not given) | 42.6
Cn1ncc(N2CCC(CNC3Cc4ccccc4C3)C2)cc1=O (stereo not given) | 58.7
O=C(NCc1cccnc1)c1nc2c(s1)CCCN2c1ncccn1 | 26.3
O=C(Cc1cccnc1)N1CCC(OCc2ccccc2)CC1 | 7.84

Compound | INHIBITION [%]
Cc1ccc(N2CCCc3sc(C(=O)NCc4ccncc4)nc32)nn1 | 42.5
O=C(c1cnc(-c2ccco2)s1)N1CCOc2ncccc21 | -40.6
OCC1(CC2CCCCO2)CCN(c2cnc3ccccc3n2)CC1 (stereo not given) | 83.9
Cc1cc(N2CCN(Cc3ccccc3)CC(O)C2)cc(C)n1 (stereo not given) | 36.8
CC(NC(=O)CCCn1cnc2ccccc2c1=O)c1ncn[nH]1 (stereo not given) | 11.1
CC(=O)NCCc1ccc(S(=O)(=O)Nc2ccc(C)cc2F)s1 | -44.2
N#CC(Sc1nnnn1C1CCOCC1)C1CCCCC1 (stereo not given) | -58.6
CC(CC(=O)Nc1ncn(CC(=O)N2CCCCCC2)n1)C1CC1 (stereo not given) | -28.8
CCN(CC)c1ccc(C(=O)N2C[C@H]3CC[C@@H](C2)N(CCOC)C3)cc1 | 25.4
CO[C@H]1C(=O)N(C)C2(CCNCC2)[C@@H]1C(=O)Nc1ccccc1 | 29
CCc1ncc(C(=O)N2CCN(c3cnn(C)c(=O)c3)CC2)cn1 | 45.8
COc1cccc(-c2noc(C3CCN(Cc4ccncc4)C3)n2)c1 (stereo not given) | 78.2
CCOc1ccc(C(=O)Nc2c(C)nc3ccc(Cl)cn3c2=O)cc1 | 51.6
CCC(=O)Nc1cccc(C(=O)NCCC2=CSC3=NCCCN23)c1 | 50.3
O=S(=O)(C1CC1)N1Cc2nccn2CC(Cn2cncn2)C1 (stereo not given) | 68.3
CC(=O)N1[C@H](Cn2cncn2)C[C@@H]2CN(Cc3ccccn3)CC[C@@H]21 | 34.1
OC1(Cn2ccnc2)CCN(C[C@]2(O)CCCN3CCCC[C@@H]32)CC1 | 28.8
Cc1c[nH]nc1C1CCN(C(=O)C2CCCC2)C1 (stereo not given) | 65.7
COc1cccc(OC)c1C(=O)N1CC(=O)N(C2CCC2)CC(O)C1 (stereo not given) | 4.82
COCC(=O)N1CCCN(c2ncnc3c2CCNCC3)CC1 | 11.7
CCN(Cc1ccccc1C)S(C)(=O)=O | 5.15
COc1cccc(CN2CC[C@H](c3nnc(-c4ccco4)o3)C2)c1 | -26.1
Cc1ccccc1C1(C(=O)NCCN2CCOCC2)CCOCC1 | -33.5

Compound | INHIBITION [%]
Cc1noc(C)c1CNCC1(COc2cccnc2)C[C@@H](O)[C@@H](O)C1 (stereo not given in full) | 27.5
O=c1[nH]nc2c(N3CCC(NC4CCOCC4)CC3)nccn12 | 33.3
CCCN1CCCCC1C(=O)Nc1ccc(-c2nnc[nH]2)cc1 (stereo not given) | -28.6
COCCN1CCCC1c1cccc2c1OCCO2 (stereo not given) | 59.4
c1nc2n(c1CN1CCOCC1)CCN(C1CCOC1)CC2 (stereo not given) | -52.3
CNCC1CCC(c2cc(CN(C)C(=O)c3cnccn3)n(C)n2)CC1 (stereo not given) | 25.8
Cc1nc(CN2CCCC(NCCCc3ccccc3)C2)no1 (stereo not given) | -7.31
Cn1cc(N2C(=O)CC[C@@H]3[C@H]2CCN3C(=O)c2cscn2)cn1 | 52
CCc1cnc(CN2CCC(N(C)Cc3noc(C4CC4)n3)C2)o1 (stereo not given) | 23.4
O=C(c1ccoc1)N1CC[C@H]2C[C@@H](c3nnc(C4CC4)o3)O[C@@H]2C1 | 35.8
NC1CCN(c2nccn3c(=O)[nH]nc23)CC1 | 48.2
Cc1ccoc1C1=NNC(=CN2CCn3c(C)nnc3C2)O1 | -21.7
Cc1nn(CCNc2ncnc3c2NC(=O)CN3)c(C)c1Cl | 42.4
c1cc(-c2cnc(NC3CC3)nc2[C@H]2CCCO2)ccn1 | -12.3
COCC(C)(C#N)NC(=O)c1cn(-c2cccc(Cl)c2F)nn1 (stereo not given) | 55.6
CC(C)N1CCC(CC(=O)N2CCC(C(O)c3nccn3C)CC2)CC1 (stereo not given) | 46.7
Cc1nn(C)cc1C(=O)N1CCCC(n2nnc3cc(F)ccc32)C1 (stereo not given) | -3.31
Cc1nc2c(c(C)c1CC(=O)Nc1ccccc1F)c(=O)[nH]n2C | 60.9
O=C1CC2(CCN(S(=O)(=O)c3cccs3)C2)CN1c1cccc(F)c1 (stereo not given) | -20.8
O=C([C@H]1C[C@@H]2[C@@H](C1)OCCN2CC1CC1)N1CCCC1 | 5.36
O=C(NCCCn1cccn1)N1CCCC1c1ccsc1 (stereo not given) | 28.6
Cc1cc(C(=O)N2CCc3nnc(N)cc3C2)c(C)n1-c1ccccc1 | 89.3
Cc1cnc(NC(=O)c2csc(NC3CCCC3)n2)s1 | 89.6
